This is an account of results in PubChem BioAssay (NCATS).

Molecules are shown by their SMILES. Inconclusive results are not listed. Activity calls are given as the source filed them. Unless noted, calls come from the whole dose curve; as a rule, active = well fitted curve in the direction sought with a large enough effect; inconclusive = small, poorly fitted or top-dose-only effect, or another doubt; inactive = no such curve, though single readings can be large; an effect the other way counts as inactive or inconclusive.

For experiment [1], the target named is Lysosomal acid glucosylceramidase (Homo sapiens) (UniProt P04062). The experiment is described as follows: Glucocerebrosidase-p2 (AID 348; in the data active = potency below about 10 µM; note: potency is the fitted concentration of half-maximal effect). As to conditions: purified GBA, blue fluorogenic substrate, 40 min. Put shortly: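 Normal human glucocerebrosidase (0.2 nM) with blue fluorogenic substrate (80 uM final) in citrate/phosphate pH 5.9 with 10mM sodium taurocholate, 0.01% tween-20; 40 min RT, NaOH/glycine stop; fluorescence Ex 365/Em 440; AC50 from a titration from 0.6 nM upwards.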
Lysosomal acid glucosylceramidase (Homo sapiens), sequence (P04062 whole entry, looked up): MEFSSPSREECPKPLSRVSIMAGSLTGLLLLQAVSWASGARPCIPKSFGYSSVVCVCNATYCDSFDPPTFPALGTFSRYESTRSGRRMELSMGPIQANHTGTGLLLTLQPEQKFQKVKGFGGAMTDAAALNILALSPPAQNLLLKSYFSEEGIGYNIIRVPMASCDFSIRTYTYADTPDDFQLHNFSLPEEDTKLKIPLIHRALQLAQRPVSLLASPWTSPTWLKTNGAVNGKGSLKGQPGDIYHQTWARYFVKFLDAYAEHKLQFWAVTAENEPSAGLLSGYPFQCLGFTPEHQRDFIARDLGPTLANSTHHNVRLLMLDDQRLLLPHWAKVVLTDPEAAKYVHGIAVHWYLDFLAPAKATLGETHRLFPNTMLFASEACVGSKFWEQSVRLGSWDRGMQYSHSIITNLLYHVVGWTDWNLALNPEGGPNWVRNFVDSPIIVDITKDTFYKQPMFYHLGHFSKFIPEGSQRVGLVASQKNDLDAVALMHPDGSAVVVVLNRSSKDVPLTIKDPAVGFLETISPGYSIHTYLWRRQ

Experiment [2] in a line: AP1 Signaling Pathway (AID 357; active = well fitted curve in either direction with a large enough effect, not every such curve was filed as active; note: % is set by controls: 0 for no effect and ±100 for the full control effect). As to conditions: ME-180 AP-1-bla reporter, EGF-induced, beta-lactamase ratio, 5 h; at 7.69 µM (top of the series) unless noted. In short, it runs like this:
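ME-180 cells with beta-lactamase reporter under AP-1 response element, stimulated with EC50 EGF; compounds tested in titration series, 5 h at 37 °C. CCF4 substrate added 2.5 h at room temperature; 460/530 nm emission ratio gave %activity and AC50.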

Experiment [3] is described as follows: NFAT Signaling Pathway (AID 444; active = well fitted curve in either direction with a large enough effect, not every such curve was filed as active;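 note: carbachol stimulus at about its EC50 of 1 µM final; % is set by controls: 0 for no effect and ±100 for the full control effect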). As to conditions: Jurkat NFAT-bla M1, carbachol, beta-lactamase ratio, 5 h; at 7.69 µM (top of the series) unless noted. Put shortly:
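Jurkat cells carrying an NFAT-driven β-lactamase reporter and co-transfected muscarinic M1 receptor were treated with compound plus carbachol (1 uM final, an EC50 level) for 5 h at 37 °C. CCF4 loading followed for 1 h at RT; 460/530 nm ratio gave %activity.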

Experiment [4] can be described thus: Stat Signaling Pathway (AID 446; active = well fitted curve in either direction with a large enough effect, not every such curve was filed as active;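 note: ME-180 cervical cancer cells given 40 pM IL-6 alongside compound; SIE-controlled beta-lactamase reporter measured as 460/530 nm FRET emission ratio; % is set by controls: 0 for no effect and ±100 for the full control effect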). Particulars: ME-180 (cervical carcinoma) SIE beta-lactamase reporter, IL-6 stimulated, 5 h; at 7.69 µM (top of the series) unless noted. In short, it runs like this:
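Normalization used AC90 stimulation (300 pM IL-6) and AC90 inhibition (125 nM pan-JAK inhibitor at 40 pM IL-6). The underlying signal is SIE-driven beta-lactamase in ME-180 cells after 5 h IL-6 exposure with compound.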

Experiment [5] deals with Glucocorticoid receptor (Homo sapiens) (UniProt P04150). The experiment is described as follows: GR-GFP Redistribution (AID 450;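 active = compounds whose dose series gives a full or clear partial fitted curve of increased nuclear translocation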; note: potency is the fitted concentration of half-maximal effect). As to conditions: U2OS GR-GFP nuclear translocation, laser cytometry, 2 h.
Glucocorticoid receptor (Homo sapiens), sequence (P04150 whole entry, looked up): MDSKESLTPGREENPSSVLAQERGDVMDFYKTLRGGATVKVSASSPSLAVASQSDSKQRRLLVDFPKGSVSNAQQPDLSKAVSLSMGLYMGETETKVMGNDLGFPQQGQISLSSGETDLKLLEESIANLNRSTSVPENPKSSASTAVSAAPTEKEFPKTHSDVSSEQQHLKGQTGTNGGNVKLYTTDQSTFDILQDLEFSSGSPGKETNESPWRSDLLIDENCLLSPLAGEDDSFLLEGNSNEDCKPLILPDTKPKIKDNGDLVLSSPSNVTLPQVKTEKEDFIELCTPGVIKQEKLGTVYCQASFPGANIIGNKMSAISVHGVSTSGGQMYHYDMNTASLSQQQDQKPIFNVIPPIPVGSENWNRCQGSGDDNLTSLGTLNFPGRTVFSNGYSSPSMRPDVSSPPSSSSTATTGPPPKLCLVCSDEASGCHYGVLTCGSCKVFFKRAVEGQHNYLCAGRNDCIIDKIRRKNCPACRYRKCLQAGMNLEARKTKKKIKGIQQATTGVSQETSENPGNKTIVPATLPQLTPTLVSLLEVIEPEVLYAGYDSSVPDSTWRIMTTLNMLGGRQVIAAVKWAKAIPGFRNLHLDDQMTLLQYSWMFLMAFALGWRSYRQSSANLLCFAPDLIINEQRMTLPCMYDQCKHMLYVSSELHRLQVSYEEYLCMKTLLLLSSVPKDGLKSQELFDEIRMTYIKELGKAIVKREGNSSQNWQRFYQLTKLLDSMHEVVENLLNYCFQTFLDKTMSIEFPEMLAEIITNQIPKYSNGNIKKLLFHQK
Experiment [6] shares this target. Kind of experiment: GR-EFC Redistribution (AID 451; calls by dose curve; note: potency is the fitted concentration of half-maximal effect). As to conditions: CHO-K1 GR-EFC translocation, beta-gal luminescence, 2 h. Put shortly:
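CHO-K1 cells stably expressing nuclear-localized β-gal enzyme acceptor and GR fused C-terminally to the enzyme donor fragment; ligand-driven nuclear translocation restores β-gal by complementation. Compounds titrated up to 46 uM final, 2 h at 37 °C; luminescence read.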

For experiment [7], the target named is Mitogen-activated protein kinase 10 (Mus musculus) (UniProt Q61831). The experiment is described as follows: JNK3 AlphaScreen Assay (AID 530; active = well fitted curve in either direction with a large enough effect, not every such curve was filed as active;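 note: kinase came from lysate of stimulated human HepG2 cells; signal reports phosphorylation of biotinylated GST-cJun 1-79 at Ser73 with 10 µM ATP; % is set by controls: 0 for no effect and ±100 for the full control effect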). Put shortly: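 Phosphorylation of biotinylated GST-cJun(1-79) at Ser73 is measured by AlphaScreen proximity luminescence. Enzyme is JNK3 in HepG2 lysates activated with interleukin-1beta and tumor necrosis factor alpha; ATP is 10 uM final.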

Experiment [8] has as its target 3',5'-cyclic-AMP phosphodiesterase 4B (Homo sapiens) (UniProt Q07343). Kind of experiment: qHTS Assay for Inhibitors of PDE-IV (AID 607; active = well fitted activation curve with a large enough effect in the main read-out, with a control signal flat, not every such curve was filed as active; note: % of control where 0% means no effect). Put shortly: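 HEK293 ACTOne cells with CNG channel (1000/well), endogenous PDE4; membrane potential dye, compounds up to 22.9 uM final. Fluorescence Ex 535/Em 590; RO 20-1724 (100 uM final) as reference.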
Experiment [9] deals with Cytochrome P450 3A4 (Homo sapiens) (UniProt P08684). The experiment is described as follows: qHTS Assay for Inhibitors and Substrates of Cytochrome P450 3A4 (AID 884). Note: potency is the fitted concentration of half-maximal effect; nearly all actives have a fitted effect of over 50% in size. In short, it runs like this: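 Luminescent readout of luciferin produced by CYP3A4 (20 nM) dealkylation of Luciferin-PPXE, 25 uM (its KM). NADPH-driven reaction ran 60 min at RT after 10 min compound preincubation; data scaled to 57 uM ketoconazole as 100% inhibition.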
Cytochrome P450 3A4 (Homo sapiens), sequence (P08684 whole entry, looked up): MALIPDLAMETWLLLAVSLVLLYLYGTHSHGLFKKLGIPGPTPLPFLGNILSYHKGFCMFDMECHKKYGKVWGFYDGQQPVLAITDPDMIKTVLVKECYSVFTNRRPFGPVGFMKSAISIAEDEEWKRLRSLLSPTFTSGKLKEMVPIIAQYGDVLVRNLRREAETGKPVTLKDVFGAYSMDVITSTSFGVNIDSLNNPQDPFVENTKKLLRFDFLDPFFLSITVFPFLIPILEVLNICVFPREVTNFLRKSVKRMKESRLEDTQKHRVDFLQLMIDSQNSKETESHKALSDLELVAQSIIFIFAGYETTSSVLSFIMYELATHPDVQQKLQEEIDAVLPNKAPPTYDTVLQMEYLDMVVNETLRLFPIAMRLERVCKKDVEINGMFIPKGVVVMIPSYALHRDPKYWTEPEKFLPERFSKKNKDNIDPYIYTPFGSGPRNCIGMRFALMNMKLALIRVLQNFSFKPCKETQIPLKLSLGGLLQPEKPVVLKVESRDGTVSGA

The target is the same in experiment [10]. The experiment is described as follows: qHTS Assay for Activators of Cytochrome P450 3A4 (AID 885). Note: nearly all actives have a fitted effect of over 65% in size. Put shortly: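 Human CYP3A4 dealkylates Luciferin-PPXE to luciferin, which luciferase detection converts to light. Substrate was at its KM (25uM), buffer 200mM KPO4, reaction 60 min at RT.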
Experiment [11] can be described thus: qHTS Assay for Lipid Storage Modulators (AID 1519; calls by dose curve). As to conditions: Drosophila S3 cells, BODIPY lipid droplet/cell ratio, laser cytometry, cells loaded with oleic acid; for activity change, negative = inhibition: at 57.5 µM (top of the series). Put shortly:
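Cells seeded at 5,000 per well were treated with compounds over a concentration series and loaded with oleic acid (400 uM, as added). Lipid droplet fluorescence (488 nm excitation, 500-530 nm channel) was read by laser-scanning cytometry and normalized to 20 uM Triacsin C.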

Experiment [12] deals with Dual specificity protein kinase CLK4 (Homo sapiens) (UniProt Q9HAZ1). Kind of experiment: qHTS Assay for Inhibitors of CDC-like Kinase 4 (ADP-Glo Assay) (AID 1771). Note: nearly all actives have a fitted effect of over 70% in size. Note: potency is the fitted concentration of half-maximal effect. In short, it runs like this:
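Compounds are pin-transferred onto substrate mix (100 uM RS peptide, 1 uM ATP), then 25 nM Clk4 is added. After 1 hr at room temperature, ADP-Glo reagent runs 45 min, detection reagent 30 min, then luminescence is read.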

For experiment [13], the target named is Ubiquitin carboxyl-terminal hydrolase 1 (Homo sapiens) (UniProt O94782). The experiment is described as follows: Inhibitors of USP1/UAF1: Pilot qHTS (AID 504865).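 Note: rhodamine fluorescence freed from ubiquitin-rhodamine substrate followed over time; top concentration of the series differs between compounds; % is set by controls: 0 for no effect and ±100 for the full control effect; nearly all actives have a fitted effect of over 35% in size.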 In short, it runs like this:
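USP1/UAF1 complex (1nM) preincubated with compound 15 min at room temperature, then Ub-Rho substrate (150nM final) added. Fluorescence read kinetically at 480/540 nm, 6 reads every 60 seconds. Buffer: 50mM HEPES pH 7.8, 0.5mM EDTA, 0.1 mg/ml BSA, 1mM TCEP, 0.01% Tween-20.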

A short description of experiment [14]: Primary qHTS for small molecule stabilizers of the endoplasmic reticulum resident proteome: Secreted ER Calcium Modulated Protein (SERCaMP) assay (AID 1508630). Note: % is set by controls: 0 for no effect and ±100 for the full control effect. Put shortly: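 The SH-SY5Y reporter protocol was run at 3 concentrations up to 38.3 uM (primary) or 11 concentrations (follow-up): 16 h compound, 100 nM thapsigargin for 4 h, then extracellular luciferase luminescence.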

In experiment [15] the target is Cytochrome P450 1A2 (Homo sapiens) (UniProt P05177). Kind of experiment: p450-cyp1a2 (AID 410; calls by dose curve; note: potency is the fitted concentration of half-maximal effect). In short, it runs like this: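 O-Demethylation of luciferin 6' methyl ether by human CYP1A2 is monitored as luciferase luminescence. Substrate sits at Km (100uM); enzyme is 20nM. Values are scaled to 57 uM furafylline as maximal inhibition.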
Cytochrome P450 1A2 (Homo sapiens), sequence (P05177 whole entry, looked up): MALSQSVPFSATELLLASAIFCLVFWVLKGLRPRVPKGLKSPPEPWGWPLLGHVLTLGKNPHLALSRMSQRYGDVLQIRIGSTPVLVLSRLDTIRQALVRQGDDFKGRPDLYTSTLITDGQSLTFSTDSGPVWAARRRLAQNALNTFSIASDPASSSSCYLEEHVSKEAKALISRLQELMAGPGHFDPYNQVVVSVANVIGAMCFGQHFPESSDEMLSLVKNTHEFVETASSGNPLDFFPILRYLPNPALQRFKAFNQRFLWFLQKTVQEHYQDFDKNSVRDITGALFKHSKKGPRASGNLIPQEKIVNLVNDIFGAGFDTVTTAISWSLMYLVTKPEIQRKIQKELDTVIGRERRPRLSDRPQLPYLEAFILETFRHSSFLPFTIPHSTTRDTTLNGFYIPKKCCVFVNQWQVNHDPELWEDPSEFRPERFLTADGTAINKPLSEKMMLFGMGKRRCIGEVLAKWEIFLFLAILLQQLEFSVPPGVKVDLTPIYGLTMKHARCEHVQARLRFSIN
Experiment [16] has as its target Dual specificity protein kinase CLK4 (Homo sapiens) (UniProt Q9HAZ1). The experiment is described as follows: qHTS Assay for Inhibitors of CDC-like Kinase 4 (ADP-FP Assay) (AID 1795). Note: % is set by controls: 0 for no effect and ±100 for the full control effect; nearly all actives have a fitted effect of over 60% in size. Put shortly:
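Recombinant human Clk4 (6.25 nM) phosphorylated RS repeat peptide (100 uM) with 1 uM ATP in Tris pH 7.5/MgCl2/EGTA/DTT/Triton buffer for one hour. ADP was quantified by Transcreener competitive fluorescence polarization against an ADP calibration curve.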

The target in experiment [17] is Cytochrome P450 2C19 (Homo sapiens) (UniProt P33261). The experiment is described as follows: qHTS Assay for Inhibitors and Substrates of Cytochrome P450 2C19 (AID 899). Note: % is set by controls: 0 for no effect and ±100 for the full control effect; nearly all actives have a fitted effect of over 60% in size. In short, it runs like this:
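NADPH-dependent conversion of Luciferin-H EGE (10uM, at KM) by 5nM enzyme in 50mM KPO4, 60 min at 37C following 10 min compound preincubation. Stopped with luciferin detection buffer; luminescence read after 20 min.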

Where [18] appears, read: measured here: cell count channel max response.
Where [19] appears, read: measured here: lipid channel max response.

Dual specificity protein kinase CLK4 (Homo sapiens), sequence (Q9HAZ1 whole entry, looked up): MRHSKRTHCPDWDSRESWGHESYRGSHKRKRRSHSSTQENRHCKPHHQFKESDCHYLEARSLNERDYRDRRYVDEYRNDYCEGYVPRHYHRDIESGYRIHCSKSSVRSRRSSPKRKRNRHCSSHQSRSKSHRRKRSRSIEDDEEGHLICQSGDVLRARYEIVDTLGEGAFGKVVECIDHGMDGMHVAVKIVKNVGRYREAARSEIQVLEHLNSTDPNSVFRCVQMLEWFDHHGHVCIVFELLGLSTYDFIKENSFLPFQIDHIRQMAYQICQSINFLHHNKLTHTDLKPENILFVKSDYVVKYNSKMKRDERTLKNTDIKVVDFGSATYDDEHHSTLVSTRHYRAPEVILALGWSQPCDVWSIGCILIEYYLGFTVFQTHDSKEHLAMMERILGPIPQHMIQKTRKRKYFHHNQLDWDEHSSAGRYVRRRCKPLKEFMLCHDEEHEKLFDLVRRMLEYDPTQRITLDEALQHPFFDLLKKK
3',5'-cyclic-AMP phosphodiesterase 4B (Homo sapiens), sequence (Q07343 whole entry, looked up): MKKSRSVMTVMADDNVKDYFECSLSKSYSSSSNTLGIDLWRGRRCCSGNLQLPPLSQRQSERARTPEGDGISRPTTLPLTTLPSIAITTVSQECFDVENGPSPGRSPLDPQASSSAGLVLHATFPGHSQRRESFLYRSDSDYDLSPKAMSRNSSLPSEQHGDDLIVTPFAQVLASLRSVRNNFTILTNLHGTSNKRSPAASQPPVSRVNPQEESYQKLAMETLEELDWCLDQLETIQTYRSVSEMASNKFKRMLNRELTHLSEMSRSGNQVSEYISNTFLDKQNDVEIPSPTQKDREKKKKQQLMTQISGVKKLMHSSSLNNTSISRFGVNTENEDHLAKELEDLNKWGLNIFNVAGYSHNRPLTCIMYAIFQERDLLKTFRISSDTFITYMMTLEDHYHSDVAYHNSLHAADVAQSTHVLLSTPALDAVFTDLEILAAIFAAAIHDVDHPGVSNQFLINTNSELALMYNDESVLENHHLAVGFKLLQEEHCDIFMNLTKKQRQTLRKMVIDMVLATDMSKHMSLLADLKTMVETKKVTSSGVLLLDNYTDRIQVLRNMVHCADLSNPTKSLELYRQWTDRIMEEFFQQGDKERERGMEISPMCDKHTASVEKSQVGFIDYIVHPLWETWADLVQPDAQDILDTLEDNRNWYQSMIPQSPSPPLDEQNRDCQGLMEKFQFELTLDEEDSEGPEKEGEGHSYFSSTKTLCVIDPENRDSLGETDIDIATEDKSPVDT
Ubiquitin carboxyl-terminal hydrolase 1 (Homo sapiens), sequence (O94782 whole entry, looked up): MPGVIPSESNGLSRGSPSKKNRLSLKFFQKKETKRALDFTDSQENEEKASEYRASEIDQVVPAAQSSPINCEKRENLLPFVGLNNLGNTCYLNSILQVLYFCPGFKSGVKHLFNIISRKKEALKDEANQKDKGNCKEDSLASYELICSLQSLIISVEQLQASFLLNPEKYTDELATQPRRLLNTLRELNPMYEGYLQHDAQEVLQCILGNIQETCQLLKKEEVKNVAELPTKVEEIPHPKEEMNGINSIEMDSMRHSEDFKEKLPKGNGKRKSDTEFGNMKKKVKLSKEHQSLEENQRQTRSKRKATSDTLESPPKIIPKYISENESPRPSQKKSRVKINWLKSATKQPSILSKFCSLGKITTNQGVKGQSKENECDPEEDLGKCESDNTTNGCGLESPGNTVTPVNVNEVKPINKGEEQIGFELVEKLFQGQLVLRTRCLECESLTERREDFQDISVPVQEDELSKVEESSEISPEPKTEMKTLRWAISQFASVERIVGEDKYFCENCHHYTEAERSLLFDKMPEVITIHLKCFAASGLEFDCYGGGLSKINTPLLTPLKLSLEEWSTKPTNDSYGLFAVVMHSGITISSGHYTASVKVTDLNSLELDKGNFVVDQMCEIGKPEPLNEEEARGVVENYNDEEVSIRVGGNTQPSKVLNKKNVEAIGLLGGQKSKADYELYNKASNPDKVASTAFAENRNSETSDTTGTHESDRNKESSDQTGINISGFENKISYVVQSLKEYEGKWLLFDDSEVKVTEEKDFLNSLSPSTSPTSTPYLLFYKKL
Cytochrome P450 2C19 (Homo sapiens), sequence (P33261 whole entry, looked up): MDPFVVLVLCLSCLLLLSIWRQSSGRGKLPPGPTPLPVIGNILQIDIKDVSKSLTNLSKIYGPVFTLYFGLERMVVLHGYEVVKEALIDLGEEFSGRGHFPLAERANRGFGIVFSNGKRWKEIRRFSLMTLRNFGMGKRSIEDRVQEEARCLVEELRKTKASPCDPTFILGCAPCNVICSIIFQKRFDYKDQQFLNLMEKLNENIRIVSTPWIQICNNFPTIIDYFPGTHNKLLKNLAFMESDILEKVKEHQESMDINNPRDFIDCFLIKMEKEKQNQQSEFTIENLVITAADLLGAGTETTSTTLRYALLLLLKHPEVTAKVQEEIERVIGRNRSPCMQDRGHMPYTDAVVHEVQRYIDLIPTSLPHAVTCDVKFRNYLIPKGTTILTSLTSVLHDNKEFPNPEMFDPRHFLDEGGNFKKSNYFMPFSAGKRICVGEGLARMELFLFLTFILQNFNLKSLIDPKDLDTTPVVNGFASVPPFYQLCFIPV

As to `Fc1ccc(Nc2ccnc(-c3ccoc3)n2)cc1`, the Potency in experiment [1] is > 11.4 µM (inactive); in [5], > 46 µM (inactive); in [6], > 46 µM (inactive); in experiment [9] it was 7.94 µM (active). In addition, the activity change, negative = inhibition in [2] is -6.54% (inactive); in [3] it was 6.01% (inactive); in [11], 8.99% (inactive). In addition, in experiment [4], the activity, negative = inhibition is 8.8% (inactive). For the same molecule, the call in experiment [7] was inactive. Besides, the Potency entry in experiment [8], in experiment [10], in [12], in [13] and in experiment [14] was “inactive” in each case. In addition, the max response in experiment [11] (setting [18]) amounted to 9.29%; in experiment [11] (setting [19]) it was 17.6%.

`CN(C)c1ncc2nc(-c3ccc(F)cc3)c(=O)n(C)c2n1`: the Potency in experiment [1] is > 11.4 µM (inactive); in experiment [15], 1.58 µM (active); in [5], > 9.22 µM (inactive); in [6], > 46 µM (inactive). Besides, the activity change, negative = inhibition in experiment [2] was -9.27% (inactive); in [3], 2.27% (inactive); in experiment [11] it was 8.24% (inactive). Also, in experiment [4], the activity, negative = inhibition was -9.34% (inactive). Moreover, the outcome in experiment [7] was inactive. Besides, the Potency entry in experiment [8], in experiment [12], in [16], in experiment [13] and in experiment [14] was “inactive” throughout. Also, the max response was determined as 18.3% in experiment [11] (setting [18]) and 28.6% in experiment [11] (setting [19]).

Take `COc1cccc(-c2cncnc2NC2CCNCC2)c1`: the Potency was > 11.4 µM (inactive) in experiment [1], > 46 µM (inactive) in [5] and > 46 µM (inactive) in [6]. Further, the activity change, negative = inhibition in experiment [2] is -6.98% (inactive); in experiment [3], 9.29% (inactive); in experiment [11] it was 2.06% (inactive). Moreover, the Potency entry in experiment [15], in experiment [8], in experiment [17], in experiment [12], in experiment [16] and in experiment [13] was “inactive” in each case. The Potency result in experiment [14] is “inactive”. The activity, negative = inhibition in [4] is 13.9% (inactive). Besides, the molecule was classed as inactive in experiment [7]. Also, the max response in [11] (setting [18]) came to 12.6%; in [11] (setting [19]), 15.6%.

For `CN1CCN(c2ncc3nc(-c4cc(F)cc(F)c4)c(=O)n(C)c3n2)CC1`, the Potency is > 11.4 µM (inactive) in [1], 5.01 µM (active) in [15], > 9.22 µM (inactive) in [5] and > 46 µM (inactive) in [6]. Further, the figures for the activity change, negative = inhibition in experiment [2], in experiment [3] and in [11] were 11.2% (inactive), 5.17% (inactive) and 4.65% (inactive), respectively. Moreover, in experiment [4], the activity, negative = inhibition is 12.7% (inactive). Moreover, the molecule was classed as inactive in experiment [7]. The Potency entry in experiment [8], in [12], in [16], in [13] and in [14] was “inactive” each time. Moreover, the max response came to 14.2% in experiment [11] (setting [18]) and 19.8% in experiment [11] (setting [19]).

With `CS(=O)(=O)Nc1cccc(-c2cncnc2Nc2ccc(F)cc2)c1`, the figures for the activity change, negative = inhibition in [2], in [3] and in experiment [11] were -19.4% (inactive), 26% (inactive) and 8.07% (inactive), respectively. For the same molecule, the Potency in experiment [15] is 5.01 µM (active); in [5] it was > 46 µM (inactive); in experiment [6], > 46 µM (inactive); in experiment [9], 0.316 µM (active); in experiment [12], 31.6 µM (active). Moreover, in experiment [4], the activity, negative = inhibition was 13.7% (inactive). For the same molecule, in experiment [7], the result was inactive. The Potency entry in [8], in experiment [10], in experiment [16], in [13] and in experiment [14] was “inactive” in each case. Moreover, the max response in [11] (setting [18]) worked out at 21.9%; in [11] (setting [19]), 26.3%.

Consider `COCCn1c(=O)cnc2cnc(OC)nc21`, for which the Potency in experiment [1] is > 11.4 µM (inactive); in [5], > 9.22 µM (inactive). In addition, the activity change, negative = inhibition in experiment [2] was -9.59% (inactive); in experiment [11], 6.21% (inactive). The activity, negative = inhibition in [4] is -10.3% (inactive). Further, in experiment [7], the molecule was called inactive. In addition, the Potency entry in experiment [8], in [12], in experiment [16], in [13] and in experiment [14] was “inactive” in each case. The results for the max response in experiment [11] (setting [18]) and in experiment [11] (setting [19]) were 19.3% and 24.8%, respectively.
